Source: PubChem BioAssay (NCATS)
Records with an inconclusive call do not appear. Activity calls are given as the source filed them. Calls follow the shape of the dose curve; as a rule, active = well fitted inhibition curve with a large enough effect; inconclusive = small, poorly fitted or top-dose-only effect; inactive = flat fitted curve, though single readings scatter.

Tested on: AA1029
Assay: qHTS profiling for inhibitors of Plasmodium falciparum proliferation (AID 504749); also: nearly all actives have a fitted effect of over 60% in size
Conditions: P. falciparum in erythrocytes, SYBR Green DNA, 72 h; series mostly up to 28.7 µM
Method in brief: (§1)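 Infected RBCs, 0.3% parasitemia/2.5% Hct final; cpd 72 h, 37 C, 5% CO2; lysis buffer with saponin/triton/SYBR Green I, o/n RT dark; FI 485/535; norm. to artemisinin (0.29 uM) and DMSO.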
Potency is read from the fitted curve at half-maximal effect.

Row | SMILES | Potency
1 | CCCCCCCCCCCCCCCCOP(=O)([O-])OCC[N+](C)(C)C | inactive
2 | CNCCC=C1c2ccccc2CCc2ccccc21 | 4.47 µM (active)
3 | O=C1OC(c2ccc(O)cc2)(c2ccc(O)cc2)c2ccccc21 | inactive
4 | Oc1ccc(Cl)cc1Sc1cc(Cl)ccc1O | inactive
5 | CN(C(=O)CN(CCO)CC(=O)N(C)C(C)(C)Cc1ccccc1)C(C)(C)Cc1ccccc1 | inactive
6 | CO/N=C1\CN(c2nc3c(cc2F)c(=O)c(C(=O)O)cn3C2CC2)CC1CN (stereo not given) | 7.94 µM (active)
7 | O=C(N/N=C/c1ccccc1O)c1ccncc1 | 11.2 µM (active)
8 | c1ccc(OCc2ccc(CCCN3CCOCC3)cc2)cc1 | inactive
9 | NC(CS)C(=O)O (stereo not given) | 15.8 µM (active)
10 | N[C@H](Cc1c[nH]c2ccccc12)C(=O)O | inactive
11 | CC(C)NC[C@@H](O)COc1cccc2ccccc12 | 11.2 µM (active)
12 | CN1CCN(CCCN2c3ccccc3Sc3ccc(S(=O)(=O)N(C)C)cc32)CC1 | inactive
13 | CCOC(=O)COc1ccc2c(C)c(CCN(CC)CC)c(=O)oc2c1Cl | inactive
14 | OC(CCN1CCCCC1)(c1ccccc1)c1ccccc1 | 7.94 µM (active)
15 | CCN1CCCC1=O | inactive
16 | C[C@@H]1CN(CCCn2c3ccccc3c3ccccc32)C[C@H](C)N1 | 4.47 µM (active)
17 | CCCCc1nc(Cl)c(CO)n1Cc1ccc(-c2ccccc2-c2nn[nH]n2)cc1 | 10 µM (active)
18 | CCN(CC)CCOc1ccc(C(O)(Cc2ccc(Cl)cc2)c2ccc(C)cc2)cc1 (stereo not given) | 11.2 µM (active)
19 | Cc1ccc(C(=O)C(C)CN2CCCCC2)cc1 (stereo not given) | inactive
20 | O=C1OCCN1/N=C/c1ccc([N+](=O)[O-])o1 | 10 µM (active)
21 | Cc1ccc(O)c2ncccc12 | inactive

Tested on: AS120
Assay: as above
Conditions: P. falciparum in erythrocytes, SYBR Green DNA, 72 h; series mostly up to 28.7 µM
Method in brief: as §1

Row | SMILES | Potency
22 | CC(=O)N/N=C/c1ccc([N+](=O)[O-])o1 | 7.08 µM (active)
23 | CCCCCCCCCCCCCCCCOP(=O)([O-])OCC[N+](C)(C)C | inactive
24 | O=C1OC(c2ccc(O)cc2)(c2ccc(O)cc2)c2ccccc21 | inactive
25 | O=C(N/N=C/c1ccccc1O)c1ccncc1 | 4.47 µM (active)
26 | c1ccc(OCc2ccc(CCCN3CCOCC3)cc2)cc1 | inactive
27 | C=C(CC)C(=O)c1ccc(OCC(=O)O)c(Cl)c1Cl | 12.6 µM (active)
28 | N[C@H](Cc1c[nH]c2ccccc12)C(=O)O | inactive
29 | c1ccc(-c2ccc(C(c3ccccc3)n3ccnc3)cc2)cc1 (stereo not given) | 3.98 µM (active)
30 | CC(C)NC[C@@H](O)COc1cccc2ccccc12 | 8.91 µM (active)
31 | CN(C)C(=S)SC(=S)N(C)C | 12.6 µM (active)
32 | OC(CCN1CCCCC1)(c1ccccc1)c1ccccc1 | 11.2 µM (active)
33 | CCN1CCCC1=O | inactive
34 | C[C@@H]1CN(CCCn2c3ccccc3c3ccccc32)C[C@H](C)N1 | 12.6 µM (active)
35 | Cc1cccc(C)c1NC(=O)CN1CCN(CCCC(c2ccc(F)cc2)c2ccc(F)cc2)CC1 | 3.98 µM (active)
36 | CCCCc1nc(Cl)c(CO)n1Cc1ccc(-c2ccccc2-c2nn[nH]n2)cc1 | 8.91 µM (active)
37 | Cc1ccc(C(=O)C(C)CN2CCCCC2)cc1 (stereo not given) | inactive
38 | CN(C)CC/C=C1\c2ccccc2Sc2ccc(Cl)cc21 | 11.2 µM (active)
39 | CCN1CCC[C@H]1CNC(=O)c1c(OC)ccc(Br)c1OC | inactive
40 | CCCCCCCCCCCCCCNCCO | 12.6 µM (active)
